“And” between values parts separate entries of the source, which are not always exact repeats. Identical values can stand only once. Results filed as inconclusive are left out. Some compounds were tested as several samples or in several runs, with calls that do not always agree. The source made the active and inactive calls. Unless noted, the call rests on the fitted dose curve.
Key:
[1] = qHTS assay to identify small molecule agonists of the sonic hedgehog signaling (Shh) pathway (AID 1259368);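 further: NIH/3T3-derived 3T3Gli1-Luc cells carrying a stable Gli1-driven firefly luciferase reporter; series mostly up to about 92 µM; nearly all actives have a fitted effect of over 15% in size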
Method in brief: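 Quantitative high-throughput format using a Gli1-driven firefly luciferase reporter line derived from NIH/3T3 cells. After a 24 hr compound treatment at 37 C and 5% CO2, luminescence reported Gli1 response element activity.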

[2] = qHTS assay to identify small molecule antagonists of the sonic hedgehog signaling (Shh) pathway (AID 1259369); further: nearly all actives have a fitted effect of over 45% in size; further: potency means the concentration at half of the fitted maximal effect
Method in brief: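 Stable Gli1-Luc reporter NIH/3T3 clone; quantitative HTS in stimulated mode with conditioned medium. Luminescence measured after 24hr compound treatment at 37 C.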

[3] = qHTS assay to identify small molecule agonists of the androgen receptor (AR) signaling pathway in the presence of an antagonist - cell viability counter screen (AID 1259379; active means well fitted curve in the direction sought with a large enough effect in the repeat runs; an effect the other way counts as inactive or inconclusive;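 further: MDA-kb2 human breast cancer cells carrying an MMTV luciferase reporter; series mostly up to about 92 µM; nearly all actives have a fitted effect of over 25% in size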)
Method in brief: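 Nilutamide-containing (3.0uM final) MDA-kb2 cultures, 3,000 cells/well, were treated with compounds across 15 concentrations. After 16 hr at 37C with no CO2, cell viability was determined by CellTiter-Fluor fluorescence in the luciferase assay wells.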

[4] = qHTS assay to identify small molecule agonists of the estrogen receptor beta (ER-beta) signaling pathway - cell viability counter screen (AID 1259380; active means well fitted curve in the direction sought with a large enough effect in the repeat runs; an effect the other way counts as inactive or inconclusive; further: nearly all actives have a fitted effect of over 30% in size)
Method in brief: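 Steps: plate ER-beta-UAS-bla HEK293T cells, rest 6 hr; add compounds in DMSO; incubate 16 hr at 37C, 5% CO2; add FRET substrate 2 hr; add CellTiter-Glo, wait 30 min at room temperature; read luminescence.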

[5] = qHTS assay to identify small molecule antagonists of the estrogen receptor beta (ER-beta) signaling pathway - cell viability counter screen (AID 1259382; active means well fitted curve in the direction sought with a large enough effect in the repeat runs; an effect the other way counts as inactive or inconclusive;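 further: HEK293T cells carrying ER-beta-UAS-bla reporter stimulated with estradiol; series mostly up to about 92 µM; nearly all actives have a fitted effect of over 55% in size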)
Method in brief: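 Viability is scored by CellTiter-Glo luminescence (30 min, room temperature) in ER-beta-UAS-bla HEK293T wells already read for reporter fluorescence. Compound exposure lasts 16 hr at 37C alongside 1nM 17-beta-estradiol in charcoal-stripped serum medium.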

[6] = molecular target: Estrogen receptor (Homo sapiens) (UniProt P03372); test: qHTS assay to identify small molecule agonists of the estrogen receptor alpha (ER-alpha) signaling pathway in the presence of an antagonist (AID 1259383); further: top concentration of the series differs between compounds; nearly all actives have a fitted effect of over 15% in size
Sequence of Estrogen receptor (Homo sapiens) (P03372 whole entry, looked up): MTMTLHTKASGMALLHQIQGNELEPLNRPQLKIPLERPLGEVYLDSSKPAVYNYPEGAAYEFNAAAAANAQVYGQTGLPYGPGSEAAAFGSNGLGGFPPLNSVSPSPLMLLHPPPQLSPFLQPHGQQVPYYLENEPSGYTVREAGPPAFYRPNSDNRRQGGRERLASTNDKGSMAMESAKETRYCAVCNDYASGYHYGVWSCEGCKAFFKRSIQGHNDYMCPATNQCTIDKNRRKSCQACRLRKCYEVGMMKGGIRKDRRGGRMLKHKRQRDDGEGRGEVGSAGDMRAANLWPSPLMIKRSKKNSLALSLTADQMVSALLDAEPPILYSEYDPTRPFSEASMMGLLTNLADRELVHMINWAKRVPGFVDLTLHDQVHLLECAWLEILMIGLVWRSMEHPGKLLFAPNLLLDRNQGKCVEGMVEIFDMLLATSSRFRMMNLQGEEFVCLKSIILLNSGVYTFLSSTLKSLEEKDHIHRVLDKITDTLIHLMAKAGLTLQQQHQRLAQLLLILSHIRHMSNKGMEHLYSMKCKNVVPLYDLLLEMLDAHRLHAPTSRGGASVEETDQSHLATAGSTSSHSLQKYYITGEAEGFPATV
Method in brief: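 Readout was ERE-driven luciferase luminescence in VM7Luc4E2 cells, which express full-length ER-alpha endogenously. Compounds were tested at 15 concentrations for 22hr alongside 10.0nM ICI-182,780 (final concentration).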

[7] = qHTS assay to identify small molecule agonists or antagonists of the thyroid stimulating hormone receptor (TSHR) signaling pathway - wild type cell line counter screen (AID 1259384)
Method in brief: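 Wild-type Hek293 cells, 800/well, 18 h at 37C, then compound with Ro20-1724 for 30 min RT. cAMP by HTRF (cAMP-d2/anti-cAMP cryptate), 1 h RT, fluorescence read. 15 concentrations, triplicates.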

[8] = molecular target: Androgen receptor (Homo sapiens) (UniProt P10275); test: qHTS assay to identify small molecule agonists of the androgen receptor (AR) signaling pathway in the presence of an antagonist (AID 1259381); further: nearly all actives have a fitted effect of over 15% in size; further: potency means the concentration at half of the fitted maximal effect
Sequence of Androgen receptor (Homo sapiens) (P10275 whole entry, looked up): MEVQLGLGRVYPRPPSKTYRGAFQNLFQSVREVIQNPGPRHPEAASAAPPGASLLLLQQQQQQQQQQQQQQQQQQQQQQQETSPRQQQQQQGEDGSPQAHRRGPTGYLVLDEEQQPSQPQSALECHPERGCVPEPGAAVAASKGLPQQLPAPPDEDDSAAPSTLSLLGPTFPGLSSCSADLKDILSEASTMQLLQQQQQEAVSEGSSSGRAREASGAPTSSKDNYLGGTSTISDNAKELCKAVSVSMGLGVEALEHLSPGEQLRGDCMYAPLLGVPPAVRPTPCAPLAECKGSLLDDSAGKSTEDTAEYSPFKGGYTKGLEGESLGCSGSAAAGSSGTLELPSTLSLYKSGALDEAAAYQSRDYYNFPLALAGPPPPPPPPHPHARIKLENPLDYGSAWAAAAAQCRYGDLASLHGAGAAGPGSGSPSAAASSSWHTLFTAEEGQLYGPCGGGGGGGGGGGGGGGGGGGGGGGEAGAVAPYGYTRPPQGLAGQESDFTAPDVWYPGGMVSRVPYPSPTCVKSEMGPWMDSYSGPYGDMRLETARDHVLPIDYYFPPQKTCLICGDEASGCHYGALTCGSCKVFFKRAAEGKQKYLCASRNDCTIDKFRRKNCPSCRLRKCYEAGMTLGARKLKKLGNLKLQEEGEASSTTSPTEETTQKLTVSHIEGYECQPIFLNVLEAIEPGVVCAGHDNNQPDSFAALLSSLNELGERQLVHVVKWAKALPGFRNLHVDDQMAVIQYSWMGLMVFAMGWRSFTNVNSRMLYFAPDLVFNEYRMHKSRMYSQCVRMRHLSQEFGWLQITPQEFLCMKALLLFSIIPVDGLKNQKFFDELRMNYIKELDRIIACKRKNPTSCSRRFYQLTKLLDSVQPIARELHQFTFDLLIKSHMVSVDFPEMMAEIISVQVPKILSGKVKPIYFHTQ
Method in brief: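 Reporter-gene luminescence from MDA-kb2 cells exposed 16hr at 37C (0% CO2) to 15-point compound titrations with 3.0uM final nilutamide as AR antagonist.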
On the % scale 0 is the no-effect control and ±100 the full control effect.

CN(C)CCCNCCCN(C)C
inactive: outcome [1] | Potency [2] | Potency [3] | Potency [4] | Potency [5] | Potency [6] | outcome [7]

CCN(CC)CCOCCOC(=O)C1(c2ccccc2)CCCC1
inactive: outcome [1] | Potency [2] | Potency [3] | Potency [4] | Potency [5] | Potency [6] | outcome [7]

COc1ccc2c(c1)CCCC2=O
inactive: outcome [1] | Potency [2] | Potency [3] | Potency [5] | Potency [6]

CCCCNC(=O)NCCCC
inactive: outcome [1] | Potency [2] | Potency [3] | Potency [8] | Potency [5] | Potency [6] | outcome [7]

C[C@@H]1CCN(C(=O)[C@H](CCCN=C(N)N)NS(=O)(=O)c2cccc3c2NC[C@H](C)C3)[C@@H](C(=O)O)C1
inactive: outcome [1] | Potency [2] | Potency [3] | Potency [5] | Potency [6]

NS(=O)(=O)c1cc(C(=O)O)cc(N2CCCC2)c1Oc1ccccc1
inactive: outcome [1] | Potency [2] | Potency [3] | Potency [4] | Potency [5] | Potency [6]

C=CCS(=O)(=O)O
inactive: outcome [1] | Potency [2] | Potency [3] | Potency [4] | Potency [5] | Potency [6] | outcome [7]

CCCc1cc(C(N)=S)ccn1
inactive: outcome [1] | Potency [2] | Potency [3] | Potency [5] | Potency [6] | outcome [7]

C[C@](N)(Cc1ccc(O)cc1)C(=O)O
inactive: activity change [1] -0.726% [at 8.39 µM] | activity change, negative = inhibition [2] 37.1% [at 8.39 µM] | activity change, negative = cytotoxicity [3] -1.36% [at 8.39 µM] | activity change, negative = cytotoxicity [4] 14.6% [at 8.39 µM] | activity change, negative = cytotoxicity [5] 4.19% [at 8.39 µM] | activation [6] 1.12% [at 8.39 µM] | cAMP activity change [7] 3.57% [at 8.39 µM]

NC(=O)c1ccc([N+](=O)[O-])cc1
inactive: outcome [1] | Potency [2] | Potency [3] | Potency [4] | Potency [5] | outcome [7]

CC(=O)Nc1c(I)cc(I)c(C(=O)O)c1I
inactive: outcome [1] | Potency [2] | Potency [3] | Potency [4] | Potency [5]

CC(C)(c1ccc(O)cc1)c1ccc(O)cc1
inactive: outcome [1] | Potency [3] | Potency [5] | outcome [7]
inactive and 27.8 µM (active): Potency [8]
active: Potency [2] 38.1 µM and 19.7 µM

N[C@H](C(=O)O)c1ccc(O)cc1
inactive: activity change [1] -0.267% [at 18.9 µM] | Potency [2] | activity change, negative = cytotoxicity [3] 0.253% [at 19 µM] | activity change, negative = cytotoxicity [4] 9.39% [at 19 µM] | activity change, negative = cytotoxicity [5] 3.71% [at 19 µM] | activation [6] 0.585% [at 19 µM] | cAMP activity change [7] 3.37% [at 18.9 µM]

CC(=O)c1ccccc1O
inactive: outcome [1] | Potency [2] | Potency [3] | Potency [5] | Potency [6] | outcome [7]

CC(C)(C)c1ccc(O)c(O)c1
active: Potency [2] 15.9 µM and 6.86 µM
inactive: outcome [1] | Potency [3] | Potency [4] | Potency [5] | outcome [7]

C[N+](C)(C)CC(O)CC(=O)[O-] (stereo unspecified)
inactive: outcome [1] | Potency [2] | Potency [3] | Potency [5] | outcome [7]

N[C@@H](C(=O)N[C@@H]1C(=O)N2C(C(=O)O)=C(Cl)CS[C@H]12)c1ccccc1
inactive: activity change [1] -0.56% [at 8.39 µM] | activity change, negative = inhibition [2] -3.06% [at 8.39 µM] | activity change, negative = cytotoxicity [3] -6.11% [at 8.39 µM] | activity change, negative = cytotoxicity [4] 2.28% [at 8.39 µM] | activity change, negative = cytotoxicity [5] 5.71% [at 8.39 µM] | activation [6] 0.817% [at 8.39 µM]

CC(C)NCCCC1(C(N)=O)c2ccccc2-c2ccccc21
inactive: outcome [1] | Potency [2] | Potency [3] | Potency [4] | Potency [5] | Potency [6] | outcome [7]
